Many of the other results were omitted from the sample, so hits are more common in it than they were.
ST2 inh – IL1RL1 inhibition | Q01638 | AlphaLISA ST2-Fc/biotin-IL-33 interaction, 1 h | inhibition, % for hits at 17 µM | 2.3% of 78,000 active | AID 1259354; in the data active = inhibition above about 30%
Target sequence (Q01638 whole entry, looked up): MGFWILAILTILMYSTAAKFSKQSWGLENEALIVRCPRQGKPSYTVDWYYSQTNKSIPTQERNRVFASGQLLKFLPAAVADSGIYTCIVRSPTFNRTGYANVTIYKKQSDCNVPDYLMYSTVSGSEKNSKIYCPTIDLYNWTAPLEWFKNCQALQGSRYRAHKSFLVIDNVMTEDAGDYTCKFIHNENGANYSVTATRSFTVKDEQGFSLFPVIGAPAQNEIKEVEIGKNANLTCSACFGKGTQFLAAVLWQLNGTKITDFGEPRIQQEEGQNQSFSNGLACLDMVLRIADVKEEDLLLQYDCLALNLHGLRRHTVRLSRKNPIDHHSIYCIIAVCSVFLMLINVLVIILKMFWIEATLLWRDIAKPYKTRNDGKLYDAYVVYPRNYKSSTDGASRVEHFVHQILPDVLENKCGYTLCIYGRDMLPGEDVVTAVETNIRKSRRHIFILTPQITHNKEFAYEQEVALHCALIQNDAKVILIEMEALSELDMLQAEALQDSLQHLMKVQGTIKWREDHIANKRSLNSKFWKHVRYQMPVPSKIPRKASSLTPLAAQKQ
* = called active by the depositor; i = inactive; ! = a repeat was not active.

SMILES	ST2 inh
Cc1[nH]n(-c2ccccc2)c(=O)c1C=Nc1c(C)[nH]n(-c2ccccc2)c1=O	i
O=C(COC(=O)c1ccc(Oc2ccc(O)cc2)cc1)c1ccccc1	i
O=c1[nH]c2sc3c(c2c(=O)n1Cc1ccccc1)CCCC3	i
CCCC(=O)Nc1cccc(-c2nc3ncccc3o2)c1C	i
COC(=O)c1c(NC(=O)C(C)Oc2ccccc2Br)sc(C)c1C (stereo not drawn)	i
COc1cc(OC)c(OC)cc1CN1CCN(c2ccccn2)CC1	i
Cc1ccc(NS(=O)(=O)c2ccc([N+](=O)[O-])cc2)cc1	i
O=C(NC[C@H]1O[C@@H](CO)[C@@H](O)[C@H]1N1CCN(c2cccc(C(F)(F)F)c2)CC1)c1cccc(F)c1	i
Cc1c(C(=O)NCc2ccccn2)oc2ccc(S(=O)(=O)N3CCC(C)CC3)cc12	i
COc1cccc(C2C(N3C(=O)c4ccccc4C3=O)C(=O)N2c2ccc(C)c(C)c2)c1 (stereo not drawn)	i
O=C(Nc1ccccc1Cl)c1cc2ccccc2oc1=O	i
CCOc1cccc(/C=C/c2ccc3cccc(O)c3n2)c1OC	54.0%*
COc1ccc(OC)c(/C=C2\C(=O)N(c3ccc(Cl)c(C(=O)O)c3)N=C2C)c1	i
Cc1ccccc1N=Cc1cc([N+](=O)[O-])ccc1O	i
CCOc1ccc(NC(=O)NCCc2nc3cccnc3n2Cc2ccc(C)cc2)cc1	i
Cc1ccc(CCC(=O)N2CCC(Cn3cc(CO)nn3)CC2)cc1C	i
CC(C)CN1CCNC(=O)C1CC(=O)N(C)Cc1cccc2cccnc12 (stereo not drawn)	79.0%*
c1ccc(Sc2c(-c3ccccc3)nc3ncccn23)cc1	i
CCC1CN(S(=O)(=O)c2ccc3c(c2)NC(=O)CC(=O)N3)c2cc(C)ccc2O1 (stereo not drawn)	i
O=C(C1CC1)N1CCc2cc(S(=O)(=O)NCc3ccc(F)cc3)ccc21	i
O=C(CSc1nc2cc(Cl)ccc2s1)Nc1ccc2c(c1)OCO2	i
CC(=O)Nc1ccc(N2CCOCC2)cc1	i
COc1ccc2c(c1)C(C)(C)C1(C=Cc3cc([N+](=O)[O-])cc(OC)c3O1)N2C (stereo not drawn)	73.0%*
O=C(CN1C(=O)/C(=C/c2ccccc2F)Sc2ccccc21)NC1CCCCCC1	i
COC(=O)[C@@H]1Cc2ncn(Cc3ccc(Cl)cc3)c2CN1C(=O)c1ccccc1OC	i
SMILES	ST2 inh
Cc1ccc(Cl)cc1NS(=O)(=O)c1cccc2c1C(=O)c1ccccc1C2=O	44.0%*
CN1C[C@@H](NC(=O)CC(C)(C)CC(=O)O)C[C@H]1c1nc(-c2ccc(F)cc2)no1	30.0%*
CNC(=O)CN1C(=O)/C(=C/c2ccccc2F)Sc2ccccc21	i
Brc1ccc(-c2noc(COc3ccccc3)n2)cc1	i
COc1ccc(OCC(=O)Nc2cc(C)ccc2O)cc1	i
COc1ccc(CN2CCCN(CC(=O)Nc3ccc(OC)c(Cl)c3)S2(=O)=O)cc1	i
N#Cc1ccc(Br)cc1/C=C/C(=O)O	80.0%*
O=C1CCC(=O)NCCCCCN(O)C(=O)CCC(=O)NCCCCCN(O)C(=O)CCC(=O)NCCCCCN1	39.0%*
O=[N+]([O-])c1cc(Cl)c2cccnc2c1O	i
CCOC(=O)c1oc2ccccc2c1NC(=O)CC	i
CC(=O)c1ccc(OC(=O)c2cc3cc(Br)ccc3oc2=O)cc1	i
CC(C)(O)C#CCN1CCOCC1	i
Cc1nc2ccccc2c(=O)n1CCCO	i
Cc1c(CN(C)c2cc(OC(C)C)nc(N)n2)cnn1C	i
Cc1cc(C)n2nc3nc(N4CCOCC4)nc(-c4ccccc4)c3c2n1	i
CC1(C(=O)N2CCN(Cc3ccc(F)cc3)C(=O)C2)CCCO1 (stereo not drawn)	i
Cc1ccc(C2(CC(=O)N(C)CCC#N)CCOC(C)(C)C2)cc1 (stereo not drawn)	i
CC(O)CNc1ccc(Cl)cc1[N+](=O)[O-] (stereo not drawn)	i
CC(CNC(=O)c1sccc1Cl)Oc1cccnc1 (stereo not drawn)	i
COCc1nc(NCC2CCS(=O)(=O)C2)c2cnn(C)c2n1 (stereo not drawn)	i
NCC1Cc2cc(-c3ccc(S(N)(=O)=O)s3)cc(Cl)c2O1 (stereo not drawn)	i
CCC(=O)Nc1nc(-c2cccs2)nc2c1c(=O)oc1ccccc12	i
Cc1ccc(-c2csc(=Nc3ccccc3)n2CCCN(C)C)cc1	42.0%*
CC(C)c1cc(C(=O)N2CCNCC2C(=O)N2CCOCC2)cs1 (stereo not drawn)	i
COc1cc(OC)cc(-c2cc3nc(C)c(CCC(=O)NC4CCCCCC4)c(C)n3n2)c1	i
SMILES	ST2 inh
O=C(NC1=NCCS1)c1cc(-c2ccc3c(c2)OCO3)nc2ccccc12	i
CC(C)C(NS(=O)(=O)c1cccs1)C(=O)NC1CCCCCC1 (stereo not drawn)	i
CCCCN(CC)Cc1c(C)[nH]c2ccccc2c1=O	i
CCOC(=O)Cn1c(=O)n(-c2ccc(C)c(C)c2)c2nc(-c3ccc(F)cc3F)nc(C(N)=O)c21	i
COc1ccc(NS(=O)(=O)c2ccc(NC(=O)Nc3ccc(Cl)cc3)cc2)cc1	i
CCOc1ccc2nc(N3CCCC(C(=O)NCc4cccs4)C3)nc(C)c2c1 (stereo not drawn)	i
Cc1[nH]n(-c2ccc([N+](=O)[O-])cc2)c(=O)c1C=NCC(O)c1ccccc1 (stereo not drawn)	i
Cc1cc(C(=O)O)c2ccccc2n1	i
Cc1cccc(N2C(=O)CC(N3CCOCC3)C2=O)c1 (stereo not drawn)	i
CCCCOc1ccc(/C=c2\sc3ncnn3c2=O)cc1OC	i
CCCCn1c(CN2CCC(Oc3ccccc3OC)CC2)cnc1S(=O)(=O)CC	i
CC(C)c1ccc(S(=O)(=O)N=C2C=CC(=O)c3ccccc32)cc1	45.0%*
COc1ccc(S(=O)(=O)Nc2cccc(Cl)c2Cl)cc1	i
CCN(C)c1ccc(/C=C2/C(=O)N(c3ccc(Cl)c(Cl)c3)N=C2C)cc1	30.0%*
O=C(C1CCCCN1S(=O)(=O)c1ccccc1)N1CCOCC1 (stereo not drawn)	i
CC1=NN(c2cccc(Cl)c2)C(=O)/C1=C\c1ccc(-c2cc([N+](=O)[O-])ccc2O)o1	91.0%*
COc1cc(/C=C2\C(=O)N(c3ccc(Cl)c(C(=O)O)c3)N=C2C)cc(OC)c1OC	56.0%*
CS(=O)(=O)N1CCCC(C(=O)NCCC2=CCCCC2)C1 (stereo not drawn)	i
Cc1c(C(=O)N2CCC3(CC2)OCCO3)oc2ccc(S(=O)(=O)N3CCCC3)cc12	i
CC(C)=Cc1oc2c(Cl)cc(Cl)cc2c1N1CCOCC1	30.0%*
CCOc1ccc(C(=O)Nc2c(C)cccc2CC)cc1[N+](=O)[O-]	i
Cc1ccc(NC(=O)c2cc3cc(Br)ccc3oc2=O)cc1C	i
CC(=O)Nc1cccc(OCc2cc(=O)n3cc(Cl)ccc3n2)c1	i
COc1ccc([N+](=O)[O-])cc1NC(=O)Cc1c(C(=O)O)[nH]c2ccc(Cl)cc12	i
Cc1ccc(N2C(=O)C(N3C(=O)c4ccccc4C3=O)C2c2ccc(N(C)C)cc2)cc1F (stereo not drawn)	31.0%*!
SMILES	ST2 inh
CC(NC(=O)CN1C(=O)/C(=C\c2cccc(Cl)c2)Sc2ccccc21)c1ccccc1 (stereo not drawn)	i
CC1=NN(c2ccc(Cl)c(C(=O)O)c2)C(=O)/C1=C\c1ccc(Cl)cc1	48.0%*
COCCn1c(-c2ccccn2)nc2cc(NC(C)=O)cc(C(=O)N3CCN(C(C)C)CC3)c21	i
COc1cccc(C(=O)Nc2cccc(OCc3cc(=O)n4ccc(C)cc4n3)c2)c1	i
CCOc1ccc2oc(-c3ccccc3)c(C(=O)O)c2c1	i
Cc1cc(CC(C)NC(=O)c2csc3nc(-c4ccccc4)cn23)n[nH]1 (stereo not drawn)	i
CCc1cc(C(=O)NCc2c(C)ncc3c2CCN(C(=O)/C=C/c2cccc(F)c2)C3)n(C)n1	i
Cc1ccc(S(=O)(=O)Nc2ccccc2C(=O)O)cc1	i
O=S(=O)(c1ccc(-c2csc(=Nc3ccccc3)n2CCCO)cc1)N1CCOCC1	39.0%*
COc1cc(/C=C2/C(=O)NN(c3ccc(Cl)cc3)C2=O)cc(OC)c1O	30.0%*
CC1=NN(c2cccc(Cl)c2)C(=O)/C1=C\c1ccc(-c2ccc(C(=O)O)c(Cl)c2)o1	i
